Laboratory results taken from PubChem BioAssay (Tox21).
Records with an inconclusive call do not appear. Calls of active or inactive are those of the source. Unless noted, calls come from the whole dose curve.

Tests used:
[1] = Nuclear factor erythroid 2-related factor 2/antioxidant responsive element (Nrf2/ARE) small molecule agonists: qHTS cell viability counter screen in human keratinocytes (AID 1919968; active = well fitted curve in the direction sought with a large enough effect in the repeat runs; an effect the other way counts as inactive or inconclusive; note: nearly all actives have a fitted effect of over 55% in size; note: potency is the fitted concentration of half-maximal effect)
How it was run: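 KeratinoSens HaCaT cells, 1,500/well, preincubated 5 h, then exposed to compounds in DMSO for 23 h at 37 C/5% CO2. Viability read as CellTiter-Fluor fluorescence after 1 h, in the same wells as the ARE-luciferase read.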

[2] = Nuclear factor erythroid 2-related factor 2/antioxidant responsive element (Nrf2/ARE) small molecule agonists: luciferase reporter gene qHTS assay in human keratinocytes (AID 1919969); note: nearly all actives have a fitted effect of over 35% in size; note: potency is the fitted concentration of half-maximal effect
[3] = molecular target: Gonadotropin-releasing hormone receptor (Homo sapiens) (UniProt P30968); test: Human gonadotropin-releasing hormone receptor (GnRHR) small molecule agonists, calcium flux assay in GnRHR-HEK293 cells (AID 1920063); note: nearly all actives have a fitted effect of over 35% in size; note: potency is the fitted concentration of half-maximal effect
Gonadotropin-releasing hormone receptor (Homo sapiens), sequence (P30968 whole entry, looked up): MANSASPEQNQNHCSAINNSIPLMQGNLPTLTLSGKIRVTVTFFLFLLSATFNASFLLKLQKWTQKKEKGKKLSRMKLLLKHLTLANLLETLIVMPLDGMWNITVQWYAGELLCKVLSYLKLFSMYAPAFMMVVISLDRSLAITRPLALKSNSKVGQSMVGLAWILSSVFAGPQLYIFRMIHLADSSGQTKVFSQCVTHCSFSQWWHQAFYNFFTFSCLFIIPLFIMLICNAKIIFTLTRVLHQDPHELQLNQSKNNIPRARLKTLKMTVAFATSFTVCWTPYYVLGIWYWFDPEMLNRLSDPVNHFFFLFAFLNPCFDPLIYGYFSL
How it was run: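 HEK293 cells stably expressing human GnRHR were dye-loaded for 1 h at 37 C. Compound was added in agonist mode and fluorescence (Ex/Em 480/540) recorded kinetically for 3 min. Fifteen concentrations, triplicates.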

[4] = molecular target: KiSS-1 receptor (Homo sapiens) (UniProt Q969F8); test: Human kisspeptin (KISS1R) small molecule agonists, calcium flux assay in KISS1R-HEK293 cells (AID 1920064; active = well fitted curve in the direction sought with a large enough effect in the repeat runs; an effect the other way counts as inactive or inconclusive)
KiSS-1 receptor (Homo sapiens), sequence (Q969F8 whole entry, looked up): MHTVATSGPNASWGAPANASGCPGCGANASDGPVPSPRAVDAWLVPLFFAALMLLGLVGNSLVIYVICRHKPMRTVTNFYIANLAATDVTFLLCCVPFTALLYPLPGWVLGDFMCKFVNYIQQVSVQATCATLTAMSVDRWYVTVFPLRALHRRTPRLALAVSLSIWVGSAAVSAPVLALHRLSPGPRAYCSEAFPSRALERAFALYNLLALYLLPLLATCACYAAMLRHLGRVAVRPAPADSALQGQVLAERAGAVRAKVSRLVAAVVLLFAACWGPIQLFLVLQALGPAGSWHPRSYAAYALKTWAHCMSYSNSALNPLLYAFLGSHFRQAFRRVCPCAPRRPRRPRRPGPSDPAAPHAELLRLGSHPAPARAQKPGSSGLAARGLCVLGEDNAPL
How it was run: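 HEK293 cells stably expressing human KISS1R were loaded with calcium dye for 1 h at 37 C, then given compound; fluorescence (Ex/Em 480/540) was read kinetically for 3 min. Fifteen concentrations, triplicate.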

[5] = G protein-coupled receptor (GPCR) small molecule agonists, calcium flux assay: HEK293 wild type cell line counter screen (AID 1920065); note: potency is the fitted concentration of half-maximal effect
How it was run: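 Wild-type HEK293 cells plated 18 h, loaded with calcium dye 1 h at 37 C, then compounds added in agonist mode (ATP as positive control). Kinetic fluorescence Ex/Em 480/540 recorded 3 min at 1 sec intervals; 15 concentrations, triplicate.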

[6] = p53 small molecule agonists, cell-based qHTS assay with human liver microsomes: qHTS cell viability counter screen (AID 1963579); note: nearly all actives have a fitted effect of over 45% in size; note: potency is the fitted concentration of half-maximal effect
How it was run: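 Seed p53RE-bla cells at 4,000 per well; incubate 5 h at 37 C; add compound, human liver microsomes and NADPH; incubate 16 h at 37 C; add CellTiter-Glo; after 30 min at room temperature, read luminescence.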

[7] = p53 small molecule agonists, cell-based qHTS assay: qHTS cell viability counter screen (AID 1963581); note: nearly all actives have a fitted effect of over 45% in size; note: potency is the fitted concentration of half-maximal effect
How it was run: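 p53RE-bla HCT-116 cells, compounds added 5 h after plating and incubated 16 h at 37 C. Cytotoxicity measured in the same wells as intracellular ATP by CellTiter-Glo luminescence after 30 min at room temperature.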

[8] = molecular target: 5-hydroxytryptamine receptor 2A (Homo sapiens) (UniProt P28223); test: 5-hydroxytryptamine receptor 2A (HTR2A) small molecule antagonists, cell-based qHTS assay (AID 1963586); note: nearly all actives have a fitted effect of over 45% in size
5-hydroxytryptamine receptor 2A (Homo sapiens), sequence (P28223 whole entry, looked up): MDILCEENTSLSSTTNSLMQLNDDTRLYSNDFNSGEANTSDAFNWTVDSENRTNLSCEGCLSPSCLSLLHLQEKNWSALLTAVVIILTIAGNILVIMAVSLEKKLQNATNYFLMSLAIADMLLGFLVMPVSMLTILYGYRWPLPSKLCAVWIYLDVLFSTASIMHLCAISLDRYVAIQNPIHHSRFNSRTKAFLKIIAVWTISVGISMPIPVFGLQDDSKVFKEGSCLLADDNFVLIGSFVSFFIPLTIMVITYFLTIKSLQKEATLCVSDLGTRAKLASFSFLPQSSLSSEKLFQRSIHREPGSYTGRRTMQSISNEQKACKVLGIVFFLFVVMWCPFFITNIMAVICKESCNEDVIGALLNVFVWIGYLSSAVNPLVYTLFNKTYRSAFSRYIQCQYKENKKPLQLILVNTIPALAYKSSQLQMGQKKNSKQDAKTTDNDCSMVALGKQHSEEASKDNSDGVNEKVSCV
How it was run: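 Antagonist-mode intracellular calcium assay: DOI (4 nM) added after 5 min compound pre-incubation at room temperature to dye-loaded HTR2A-CHO cells. Fluorescence followed for 3 min, sampled every second.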

[9] = molecular target: 5-hydroxytryptamine receptor 2A (Homo sapiens) (UniProt P28223); test: 5-hydroxytryptamine receptor 2A (HTR2A) small molecule agonists, cell-based qHTS assay (AID 1963587); note: nearly all actives have a fitted effect of over 30% in size
How it was run: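 Kinetic calcium-flux fluorescence (2 min, 1 sec intervals) after compound addition in agonist mode. HTR2A-CHO cells were cultured 18 h, then dye-loaded 1 h at 37 C.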

[10] = molecular target: Muscarinic acetylcholine receptor M1 (Homo sapiens) (UniProt P11229); test: Cholinergic receptor muscarinic 1 (CHRM1) small molecule antagonists, cell-based qHTS assay (AID 1963588); note: nearly all actives have a fitted effect of over 40% in size; note: potency is the fitted concentration of half-maximal effect
Muscarinic acetylcholine receptor M1 (Homo sapiens), sequence (P11229 whole entry, looked up): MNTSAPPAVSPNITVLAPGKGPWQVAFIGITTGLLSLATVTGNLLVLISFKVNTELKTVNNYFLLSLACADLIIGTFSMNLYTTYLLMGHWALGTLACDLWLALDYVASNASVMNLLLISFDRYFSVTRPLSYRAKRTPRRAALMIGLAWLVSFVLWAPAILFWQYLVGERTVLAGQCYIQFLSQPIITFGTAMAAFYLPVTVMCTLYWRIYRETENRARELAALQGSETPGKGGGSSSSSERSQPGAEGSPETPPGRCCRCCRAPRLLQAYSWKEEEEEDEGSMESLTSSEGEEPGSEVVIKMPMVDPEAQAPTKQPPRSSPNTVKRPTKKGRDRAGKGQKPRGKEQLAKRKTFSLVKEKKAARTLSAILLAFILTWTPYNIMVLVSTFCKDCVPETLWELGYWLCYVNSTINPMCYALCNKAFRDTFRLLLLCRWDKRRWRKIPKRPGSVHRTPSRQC
How it was run: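 CHRM1-CHO calcium-flux assay, antagonist mode. Cells were seeded 18 h, dye-loaded 1 h at 37 C and given compound for 5 min at RT, then acetylcholine was added at 50nM. FDSS fluorescence was read 3 min; 15 concentrations, three runs.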

[11] = molecular target: Muscarinic acetylcholine receptor M1 (Homo sapiens) (UniProt P11229); test: Cholinergic receptor muscarinic 1 (CHRM1) small molecule agonists, cell-based qHTS assay (AID 1963589); note: nearly all actives have a fitted effect of over 35% in size
How it was run: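 CHO cells stably expressing human CHRM1 were loaded with calcium dye for 1 h at 37 C, then compound was added in agonist mode. Intracellular calcium fluorescence was followed kinetically at 1 s intervals. Fifteen concentrations were tested in three independent runs.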

[12] = cAMP Responsive Elements (CRE) small molecule agonists, cell-based qHTS assay (AID 1963590)
How it was run: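 CRE-bla HEK 293T cells, 2,000/well in DMEM with 10% dialyzed FBS and 25 mM HEPES, pre-incubated 18 h at 37 C, then exposed to compound 3 h at 37 C. Beta-lactamase reporter read with LiveBLAzer B/G FRET substrate after 2 h at room temperature.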

[13] = cAMP Responsive Elements (CRE) small molecule antagonists, cell-based qHTS assay (AID 1963591; active = well fitted inhibition curve with a large enough effect in the signal ratio in the repeat runs, not every such curve was filed as active; the % refers to the signal ratio)
How it was run: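 CRE-bla HEK293T cells plated 18 h, then given compound plus NKH477 at 0.25 uM final for 3 h at 37C. Beta-lactamase reporter read with LiveBLAzer B/G FRET substrate after 2 h at room temperature.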

[14] = molecular target: Beta-2 adrenergic receptor (Homo sapiens) (UniProt P07550); test: Adrenergic beta2 receptor (ADRB2) small molecule antagonists, cell-based qHTS assay (AID 1963592); note: series mostly up to about 92 µM; nearly all actives have a fitted effect of over 50% in size
Beta-2 adrenergic receptor (Homo sapiens), sequence (P07550 whole entry, looked up): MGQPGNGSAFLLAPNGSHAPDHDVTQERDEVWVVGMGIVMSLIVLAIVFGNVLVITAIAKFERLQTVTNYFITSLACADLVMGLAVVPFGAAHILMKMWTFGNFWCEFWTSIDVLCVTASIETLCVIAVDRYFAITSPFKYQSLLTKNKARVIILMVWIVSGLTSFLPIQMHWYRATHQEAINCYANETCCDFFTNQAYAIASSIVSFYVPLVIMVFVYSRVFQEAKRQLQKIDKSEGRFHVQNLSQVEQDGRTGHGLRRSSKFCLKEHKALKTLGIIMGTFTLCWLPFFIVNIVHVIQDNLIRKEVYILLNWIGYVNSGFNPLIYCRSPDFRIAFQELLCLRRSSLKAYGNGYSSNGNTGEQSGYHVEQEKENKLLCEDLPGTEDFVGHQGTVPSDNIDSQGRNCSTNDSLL
How it was run: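 Cells (CHO, stable ADRB2 overexpression) incubated 18-20hr at 37C; compounds added from DMSO; agonist mix (1nM isoproterenol, 100uM IBMX, 25uM Ro-20-1724) added; 0.5hr RT; d2-cAMP and anti-cAMP-cryptate added; 1hr RT; 665/615 nm read.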

[15] = molecular target: D(2) dopamine receptor (Homo sapiens) (UniProt P14416); test: Dopamine D2 receptor (DRD2) small molecule agonists, cell-based qHTS assay (AID 1963594); note: nearly all actives have a fitted effect of over 35% in size
D(2) dopamine receptor (Homo sapiens), sequence (P14416 whole entry, looked up): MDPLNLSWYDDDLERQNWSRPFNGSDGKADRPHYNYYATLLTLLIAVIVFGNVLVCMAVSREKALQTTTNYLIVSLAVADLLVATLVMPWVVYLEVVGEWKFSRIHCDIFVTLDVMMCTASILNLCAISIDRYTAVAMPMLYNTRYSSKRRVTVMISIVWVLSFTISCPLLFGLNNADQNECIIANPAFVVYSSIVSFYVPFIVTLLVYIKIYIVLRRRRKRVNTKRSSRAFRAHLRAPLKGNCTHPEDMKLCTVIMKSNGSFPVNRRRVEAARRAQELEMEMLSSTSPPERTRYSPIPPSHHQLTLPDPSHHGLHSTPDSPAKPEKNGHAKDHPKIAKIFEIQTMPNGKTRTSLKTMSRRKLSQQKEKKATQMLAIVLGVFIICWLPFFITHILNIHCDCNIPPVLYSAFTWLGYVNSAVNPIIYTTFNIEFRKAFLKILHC
How it was run: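 cAMP accumulation in DRD2-HEK293 cells measured by HTRF after 1 h detection; compounds added 10 min before NKH477 (200nM […]) forskolin-analogue stimulation, 30 min at room temperature, with Ro20-1724 present at 0.1 mM final.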

[16] = molecular target: D(2) dopamine receptor (Homo sapiens) (UniProt P14416); test: Dopamine D2 receptor (DRD2) small molecule antagonists, cell-based qHTS assay (AID 1963595; active = well fitted inhibition curve with a large enough effect in the signal ratio in the repeat runs, with a control signal flat; the % refers to the signal ratio)
How it was run: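 Antagonism was scored as restored cAMP in HEK293-DRD2 cells. These cells were stimulated with 200 nM NKH477 and 12 nM quinpirole for 30 min at room temperature, in the presence of 0.1 mM Ro20-1724.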

[17] = p53 small molecule agonists, cell-based qHTS assay with rat liver microsomes: qHTS cell viability counter screen (AID 1963580); note: nearly all actives have a fitted effect of over 45% in size; note: potency is the fitted concentration of half-maximal effect
How it was run: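 HCT-116 p53RE-bla, 4,000 cells/well, 5 h pre-incubation; cpd + rat liver microsomes 0.5 mg/mL + NADPH 0.5 mg/mL (final); 16 h, 37 C; CellTiter-Glo, 30 min RT; luminescence.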

[18] = molecular target: Beta-2 adrenergic receptor (Homo sapiens) (UniProt P07550); test: Adrenergic beta2 receptor (ADRB2) small molecule agonists, cell-based qHTS assay (AID 1963593);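 note: CHO cells stably overexpressing human ADRB2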
How it was run: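 CHO cells stably over-expressing ADRB2 were plated overnight at 37C, then dosed with compounds plus a stimulation mix containing 100uM IBMX and 25uM Ro-20-1724 for 0.5hr at room temperature. cAMP was measured by HTRF competition, 1hr.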

Measured: Potency

COC(=O)c1ccccc1S(=O)(=O)NC(=O)Nc1nc(C)cc(C)n1
not listed: [17] | [18]
inactive: all other assays above

CCC(C)(C)c1cc(-n2nc3ccccc3n2)c(O)c(C(C)(C)CC)c1
active: [10] 0.0956 µM
not listed: [7]
inactive: all other assays above

O=[N+]([O-])c1cc(C(F)(F)F)c(Cl)c([N+](=O)[O-])c1Nc1ncc(C(F)(F)F)cc1Cl
active: [1] 9.69 µM | [2] 6.11 µM | [5] 1.23 µM | [6] 45.8 µM | [17] 25.7 µM | [7] 40.8 µM | [10] 0.472 µM
inactive: [3] | [4] | [9] | [11] | [15] | [16]

COC(=O)C1=CCCN(C)C1
active: [3] 1.07 µM
not listed: [8] | [10] | [11] | [12]
inactive: all other assays above

Cc1cnc2c(C(=O)O)c(Cl)ccc2c1
not listed: [10] | [17]
inactive: all other assays above

CCSC(=O)N(CC)C1CCCCC1
not listed: [14] | [17] | [18]
inactive: all other assays above

Cc1ccn2nc(S(=O)(=O)Nc3c(F)cccc3F)nc2n1
not listed: [9] | [14] | [17] | [18]
inactive: all other assays above

CCOP(=O)(O)C(N)=O
not listed: [6] | [18]
inactive: all other assays above

CCN[C@H](C)Cc1cccc(C(F)(F)F)c1
not listed: [8] | [9] | [10] | [11] | [14] | [16] | [18]
inactive: all other assays above
